The text below walks through data of PubChem BioAssay AID1048 (The Scripps Research Institute Molecular Screening Center, 2008).

The structures appear in SMILES notation. Among all 99,000 compounds or so, about 390 (0.39%) were called active. This is one part of a sample in which actives are shown more often than they occur. A number with no mark means an inactive call. Cut-off read from the data, not from the text of the source: active = TR-FRET ratio above about 2000; inactive = the rest.

The test can be described thus: TR-FRET detection interference compounds, artefact control for PPARgamma SRC-3 recruitment agonists, biochemical, TR-FRET ratio (AID 1048). Conditions: TR-FRET artefact counter-screen, PPARgamma/SRC-3 format; at 8 µM; stronger effect = higher value. A general note: TR-FRET usually uses a lanthanide donor and a delayed reading to cut background.
On to `COc1ccc(S(=O)(=O)Nc2cccnc2)c(Cl)c1Cl`, for which the TR-FRET ratio was 1690.
The figure for `CC(=O)c1cccc(CN2CCC(CO)(Cc3ccccc3)CC2)c1` is 1520.
With `CCOC(=O)c1ccc(NC(=O)c2cc(=O)[nH]c3ccccc23)cc1` the figure was 1550.
With `CCN(CCCNC(=O)CSc1cc(=O)n(C)c2cc(Cl)ccc12)Cc1ccccc1` the figure was 2580 (active); with `Cc1[nH]nc(SCC(=O)NCC(C)C)c1[N+](=O)[O-]`, 1720.
Regarding `Cc1ccc(S(=O)(=O)NCCC(=O)Nc2ccc(C)c(Cl)c2)cc1C`, the TR-FRET ratio is 1640.
The figure for `CCn1nc(C)cc1C(=O)N1CCCC(C(=O)c2cccc(OC)c2)C1` (configuration not stated) is 1380.
The figure for `CN1CCC(=NNC(=O)CN(c2cccc(Cl)c2)S(C)(=O)=O)CC1` is 1650; for `OCC1(CCc2ccccc2)CCN(Cc2ccc3nsnc3c2)CC1` it is 2140 (active); for `O=C(O)Cc1ccc(-c2ccccc2)cc1` it is 1600.
The figure for `O=C(Nc1ccncc1)c1cc(-c2ccccn2)nc2ccc(Br)cc12` is 1720; for `CCSc1nc(C)c(CCOc2cccc(C)c2)c(=O)[nH]1` it is 1860; for `COCCCNc1nc2c(-c3cccc(C(F)(F)F)c3)nnn2c2ccccc12` it is 2690 (active).
As to `CCC(=O)Nc1sc(C(=O)Nc2ccccc2)c(C)c1C(=O)OC`, the TR-FRET ratio is 1430.
The figure for `Cc1ccccc1-c1n[nH]c(=S)n1C` is 1470.
Turning to `Cc1ccc(C(=O)OC(C)CN2CCOCC2)cc1` (configuration not stated), the TR-FRET ratio is 1500.
The figure for `CC1(C)CC(=O)C(C2c3ccccc3S(=O)(=O)c3ccccc32)C(=O)C1` is 1570.
With `CCOc1ccc(NC(=O)CSc2ncnc3c2sc2ccccc23)cc1` the figure was 3140 (active).
With `O=C(NCCCN1CCOCC1)c1ccc(N2CCCC2)c([N+](=O)[O-])c1` the figure was 1590; with `COc1ccc(C(=O)Nc2ccc(NC(=O)C(C)C)nc2)cc1`, 1500; with `Cc1cc(C2=NNC(=Nc3ccc(S(=O)(=O)N4CCOCC4)cc3)SC2)c(C)n1CC1CCCO1` (configuration not stated), 1650.
Regarding `Cc1cc(C(=O)NNC(=O)c2cccc(S(=O)(=O)N3CCOCC3)c2)c2ccccc2n1`, the TR-FRET ratio is 1670.
With `CCCOc1ccc(N/C=C/C(=O)C(C)(C)C)cc1` the figure was 1370; with `CCOC(=O)c1c(NC(=O)C(C)Sc2c[nH]c3ccccc23)sc2c1CCC2` (configuration not stated), 3480 (active); with `O=C(Cc1c(F)cccc1Cl)Nc1ccc(-n2cnnn2)cc1`, 1510.
Turning to `CC(Sc1cccc[n+]1[O-])C(=O)Nc1cccc(S(=O)(=O)N2CCOCC2)c1` (configuration not stated), the TR-FRET ratio is 1620.
With `COC(=O)c1ccc(C(=O)OC)c(NC(=S)N2CCN(c3ccc(F)cc3)CC2)c1` the figure was 1500; with `O=C(N/N=C/c1ccccn1)C12CC3CC(CC(C3)C1)C2`, 1520; with `COc1ccc2cc(CCl)c(Cl)nc2c1`, 1710.
The figure for `CCN(CC)CCNc1nc(-c2ccc(OC(F)F)cc2)c(C)s1` is 1480; for `Cc1cccc(C)c1NC(=O)C1(C)c2cccc[n+]2CC(=O)N1Cc1cccs1` (configuration not stated) it is 1340.
With `Cc1cccc(-c2ncc(CN3CCC(CO)(CCCc4ccccc4)CC3)cn2)c1` the figure was 1420.
On to `CCc1nccn1S(=O)(=O)c1cccc([N+](=O)[O-])c1`, for which the TR-FRET ratio is 1700.
`Cc1ccc(-c2cc(C(=O)NCc3cn(C)nc3C)c3cc(Br)ccc3n2)cc1`: the TR-FRET ratio was 3150 (active).
The figure for `CCN1CCN(C(=O)CCN2C(=O)c3ccccc3C2=O)CC1` is 1540; for `COc1ccc(C(=O)NNC(=O)c2cc(C)[nH]n2)cc1` it is 1480; for `Cc1c(C(=O)Nc2ccccc2)sc2nc3n(c(=O)c12)CCCCC3` it is 1500.
With `CCCCN(C(=O)c1ccc(OC(F)(F)F)cc1)c1c(N)n(CCC)c(=O)[nH]c1=O` the figure was 1550; with `COc1ccc(C2(CNC(=O)Cc3ccc(OC)c(OC)c3)CCCC2)cc1`, 1430; with `CCOC(=O)N/N=C/c1cccnc1`, 1540.
The figure for `CCCN(CC(=O)Nc1ccc(C(N)=O)cc1)CC(=O)Nc1ccccc1C` is 1400; for `O=C(NCc1cccs1)c1cc(-c2ccccn2)nc2ccc(Br)cc12` it is 2270 (active); for `CC(C)c1nc(CNC(=O)CC2C(=O)NCCN2Cc2ccoc2)cs1` (configuration not stated) it is 1610.
In the case of `COc1cccc(CC2(CO)CCCN(Cc3nc(-c4cccs4)oc3C)C2)c1` (configuration not stated), the TR-FRET ratio was 1600.
With `CCOC(=O)c1c(NC(=O)CNC2CCCc3ccccc32)sc(C(N)=O)c1C` (configuration not stated) the figure was 2120 (active).
The figure for `Cc1ccc(C(=O)NC(=S)NCCN2CCOCC2)cc1` is 1640; for `CC(C)CNC(=O)C(=O)Nc1ccc(N(C)C)cc1` it is 1510; for `CN1CCN(S(=O)(=O)c2cccc(C(=O)O)c2)CC1` it is 1540.
The figure for `O=C(COC(=O)c1c2c(nc3ccccc13)CCCC2)c1ccc(Br)s1` is 4220 (active).
For `CCc1ccc(OCC(=O)OCC(=O)c2c(N)n(C)c(=O)n(C)c2=O)cc1`, the TR-FRET ratio is 1320.
With `CC(=O)C1C(c2ccc(Cl)cc2)c2c(n[nH]c2C)CC1(C)O` (configuration not stated) the figure was 1710; with `Cc1ccc2nc(-c3cccc(Br)c3)cc(C(=O)Nn3cnnc3)c2c1`, 1410; with `CC(=O)Nc1ccc(NC(=O)C(C)n2c3ccccc3c3nc(=O)cc(C)n32)cc1` (configuration not stated), 1620.
Consider `O=C(Nc1ccc(NC(=O)c2ccco2)c(Cl)c1)c1cccc([N+](=O)[O-])c1`, for which the TR-FRET ratio is 1700.
With `COCCN(C(=S)Nc1ccccc1OC)C1CCN(C(C)C)CC1` the figure was 1690.
The figure for `CN(C)c1ccc(N/C=C/C(=O)C(F)(F)F)cc1` is 2070 (active).
The figure for `O=C(COC(=O)c1ccccc1F)Nc1cc(S(=O)(=O)N2CCOCC2)ccc1N1CCCC1` is 1600; for `Fc1ccccc1Cc1ccc(Cl)nn1` it is 1250.
Regarding `CC(C)N1CCC(NC(=O)Nc2ccccc2)CC1`, the TR-FRET ratio is 1620.
With `O=C(O)c1ccc2c3c(cccc13)C(=O)N(OS(=O)(=O)c1ccccc1)C2=O` the figure was 1490.
With `COc1ccc(C(=O)NNC(=S)NC(=O)c2ccccc2[N+](=O)[O-])cc1` the figure was 1550; with `Cc1c(Cl)c([N+](=O)[O-])nn1CC(=O)NCC1CCCO1` (configuration not stated), 1690.
